The structures appear in SMILES notation. Hit rate of the full screen: of about 330,000 compounds, about 660 (0.2%) were called active.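 The calls were made as follows: active = inhibition of at least 40% at 10 µM in the primary screen; inactive = the rest.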 For the sample, actives were picked, then their nearest neighbours and some compounds at random.

The subject of this experiment is intestinal alkaline phosphatase [Mus musculus]. The experiment in a line: inhibitors of mouse IAP, primary screen, biochemical, luminescence, uHTS (AID 2806).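 Also: plate controls were DMSO with enzyme for no effect and no enzyme wells for full effect.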 The following applies: purified mouse IAP, CDP-Star luminescence, 30 min; at 10 µM; hits give high values.
For orientation: inhibition means the relative decrease from the control value, in per cent. For the molecule `c1ccc(CSc2nnc(-c3ccco3)c(-c3ccco3)n2)cc1`, the inhibition is 49% (active).
`COC(=O)c1ccc(CNC(=O)C2CCC(=O)N(Cc3cccc(F)c3)C2)cc1` (centres undefined): the inhibition was 2.3% (inactive).
For `CCN(C[C@H]1N[C@@](CC)(C(=O)OC)[C@H]2C(=O)N(C)C(=O)[C@@H]12)C(=O)Nc1ccc(F)cc1`, the inhibition is 2.6% (inactive).
Next, `O=c1[nH]c(=S)[nH]c2[nH]c(=S)[nH]c12`: 73.3% (active).
Regarding `COc1ccc(OC)c(NC(=O)Cn2c(=O)oc3ccccc32)c1`, the inhibition is -4.3% (inactive).
Regarding `O=C(CN1CCN(C(=O)C2CCCO2)CC1)Nc1c(Cl)cccc1Cl` (centres undefined), the inhibition was 3.1% (inactive).
As to `CCN(CC)P(=O)(C(NC(=O)OC)C(F)(F)C(F)(F)C(F)(F)C(F)F)N(CC)CC` (centres undefined), the inhibition was 1.2% (inactive).
Next, `CC(/C=C/C1(O)C(C)CC(=O)CC1(C)C)OC1OC(CO)C(O)C(O)C1O` (centres undefined): 41.9% (active); `CCC(=O)c1ccc(OCC(=O)OCC(=O)N2CCc3ccccc3C2)cc1`: 2.5% (inactive).
For the molecule `COc1ccccc1CNC(=O)CSc1nc(=O)n(Cc2ccncc2)c2c1CCC2`, the inhibition was -1.4% (inactive).
`O=C(Nc1nnc(CCOCCOCCc2nnc(NC(=O)c3ccco3)s2)s1)c1ccco1`: the inhibition was 0.5% (inactive).
In the case of `O=C(CCCN1C(=O)/C(=C/c2ccco2)SC1=S)Nc1ccccc1`, the inhibition was 47.8% (active).
As to `COC(C[C@@H]1O[C@@H]1C(=O)[C@@H](C)OCc1ccccc1)OC`, the inhibition was 2.7% (inactive).
As for `C=CCC(NC(=O)Cc1ccccc1)C(=O)NCCC` (centres undefined), the inhibition was -3.3% (inactive).
Consider `CCn1c(CSc2nncn2-c2ccc(OC)cc2)nc2cc(S(=O)(=O)N(C)C)ccc21`, for which the inhibition is 6.6% (inactive).
For `CCN(c1ccccc1)S(=O)(=O)c1cc2c(cc1C)n(C)c(=O)c(=O)n2C`, the inhibition is -8% (inactive).
With `Fc1ccc(Nc2nnns2)cc1`, the inhibition is 7.1% (inactive).
Consider `COc1ccc(OC)c(-c2csc(NC(=O)COC(=O)C3CC3)n2)c1`, for which the inhibition was 6.9% (inactive).
Next, `Cc1ccccc1CN1C[C@@H]2C[C@@H](c3ccc4nsnc4c3)N3CCC[C@@]23C1=O`: 4% (inactive); `Cn1c2c(c(=O)n(C)c1=O)C1c3ccccc3OCC1C(C)(C)O2` (centres undefined): 8.7% (inactive).
In the case of `O=C(N1CCCCC1)N1CCN(C(=O)N2CCCCC2)CC1`, the inhibition was -1.7% (inactive).
With `Oc1cc(O)c2c(c1)OC(c1ccc(O)c(O)c1)C(O)C2` (centres undefined), the inhibition was 75.1% (active).
Turning to `CC(=O)Nc1ccc(S(=O)(=O)Nc2cc(C)cn(Cc3ccc(C)cc3)c2=O)cc1`, the inhibition is 4.9% (inactive).
Take `Clc1ccc(CSc2nnc3c(n2)[nH]c2ccccc23)cc1`: the inhibition was 12.9% (inactive).
For `Cc1nc(CC(=O)NNS(=O)(=O)c2ccc(F)c(Cl)c2)cs1`, the inhibition is 1.6% (inactive).
For the molecule `CC(C)NC(=S)Nc1cccc2cnccc12`, the inhibition is 9.6% (inactive).
In the case of `FC(F)(F)c1nnc2c3ccccc3c(Cl)nn12`, the inhibition was -3.6% (inactive).
In the case of `O=C(/C=C/Nc1ccc(S(=O)(=O)Nc2cnc3ccccc3n2)cc1)c1cccnc1`, the inhibition is 10% (inactive).
`CCNc1c(NS(=O)(=O)c2ccc(C3CCCCC3)cc2)c(=O)oc2ccccc12`: the inhibition is 6% (inactive).
Next, `CC1(C)S[C@@H]2[C@H](N=CN3CCCCCC3)C(=O)N2[C@H]1C(=O)O`: -8.2% (inactive); `NC(=O)c1ccc(Nc2ccc3c(c2)CCC3)c([N+](=O)[O-])c1`: 11.2% (inactive).
With `O=C(Nc1ncc2c(n1)CC(c1ccco1)CC2=O)c1ccc(Cl)cc1` (centres undefined), the inhibition is 0.8% (inactive).
`CCOc1ccc(NS(=O)(=O)c2cc(C)c(C)cc2C)cc1`: the inhibition is -7.7% (inactive).
As to `CCCCn1c(N)c(N(CCOC)C(=O)c2oc3ccc(OC)cc3c2C)c(=O)[nH]c1=O`, the inhibition was -5.8% (inactive).
Consider `Cc1ccc(C(=O)N/N=C/c2sc(=O)n(Cc3cccc(C(=O)O)c3)c2Cl)cc1`, for which the inhibition is 11.7% (inactive).
As for `Cc1cc(C)c(C)c(S(=O)(=O)N[C@@H](C)C(=O)OC(C)C(=O)NC(N)=O)c1C` (some centres undefined), the inhibition was -4.2% (inactive).
For `CN1CCCc2cc(C#N)c(=O)[nH]c21`, the inhibition is 5.2% (inactive).
`COc1ccc(/C=C2/SC(=O)N(CCCCCC(=O)Nc3ccccc3C(=O)O)C2=S)cc1`: the inhibition is 12.6% (inactive).
The same measure for `O=C(CCSCCc1ccccn1)Nc1nccs1`: -7% (inactive); for `O=C1CCCN1C(=O)COc1ccc([N+](=O)[O-])cc1`: 2.6% (inactive).
`CC(C)Oc1ccc(CN2CCC(n3nccc3NC(=O)c3cccnc3)CC2)cc1`: the inhibition was -5.5% (inactive).
Next, `COc1cc(C2CC(=O)Oc3cc(OC)c(OC)c(OC)c32)cc(OC)c1OC` (centres undefined): -2.2% (inactive); `O=C(c1ccc(Cl)cc1)N1N=C(c2ccccn2)CC1(O)C(F)(F)F` (centres undefined): -4% (inactive).
Regarding `CCc1ccc(Nc2ncc3c(n2)CC(c2ccco2)CC3=O)cc1` (centres undefined), the inhibition was 41.4% (active).
Turning to `CCCCS(=O)c1snnc1C` (centres undefined), the inhibition was -4.4% (inactive).
For the molecule `COc1cc(/C=N\NC(=O)C2C(=O)NCC2c2ccccc2)cc(OC)c1O` (centres undefined), the inhibition is 11.4% (inactive).
For `CN(CC(=O)NNC(=O)CNC(=O)c1ccccc1Cl)S(=O)(=O)c1ccc(Cl)cc1`, the inhibition was -5.3% (inactive).
On to `COc1ccc(OCCCC(=O)OC(C)C(=O)Nc2ccccc2[N+](=O)[O-])cc1` (centres undefined), for which the inhibition is 1.5% (inactive).
In the case of `CCCCN(C)CCNC(=O)C1CCCN(S(=O)(=O)c2cccc3nsnc23)C1` (centres undefined), the inhibition was 4.9% (inactive).
Take `CCc1sc(C(=O)N2CCN(CC(=O)Nc3cccc(F)c3)CC2)cc1C`: the inhibition was 6.1% (inactive).
For `Nc1c(C(=O)c2cccs2)sc2nsc(SCCN3CCCCC3)c12`, the inhibition was 16.4% (inactive).
For `Cc1ccccc1CN1CCC(C(=O)Nc2ccc(Oc3cccnc3)cc2)CC1`, the inhibition was -39.6% (inactive).
On to `O=C(COC(=O)Cn1[nH]c(=O)c2ccccc2c1=O)Nc1c(Cl)cccc1C(F)(F)F`, for which the inhibition was 4.1% (inactive).
With `Cc1c(CC(=O)NCC(=O)NCC(=O)O)c(=O)oc2cc3oc4c(c3cc12)CCCC4`, the inhibition was 3.6% (inactive).
Turning to `COc1ccccc1-n1c(-c2cc(-c3ccco3)[nH]n2)n[nH]c1=S`, the inhibition is 57.8% (active).
Consider `Fc1ccccc1/C=C1\CCCC2=C1Nc1ncnn1C2c1ccccc1F` (centres undefined), for which the inhibition is 0% (inactive).
As to `S=c1[nH]nc2c3c4c(sc3ncn12)CCCC4`, the inhibition is 12.3% (inactive).
Take `CC(C)S(=O)(=O)c1csc(NC(=O)Nc2ccc(Cl)cc2)c1Cl`: the inhibition is -190% (inactive).
For the molecule `NS(=O)(=O)c1ccc(-c2ccc(/C=C3\SC(=O)NC3=O)o2)cc1`, the inhibition is 55.1% (active).
